Rab9 prom act: Rab9 promoter activation | Huh7 Rab9 promoter-luciferase reporter, luminescence, 24 h | Potency, µM (doses to about 9.22 µM), for the others: at the highest dose activation, negative = inhibition, most hits filed as activators | 320,000 compounds, 2.8% hits | AID 485297; further: % of control where 0% means no effect; nearly all actives have a fitted effect of over 60% in size
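Huh7 cells stably carrying Rab9 promoter–luciferase reporter, plated 1500 cells/well, compound added after 2 h and incubated 24 h at 37 °C; luciferase luminescence then read after 10 min with detection reagent.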
SMN2 splice up: enhancers of SMN2 splice variant expression. Potency, µM (titrated, usually from 46.1 µM), without a hit: top-dose activity change, positive = activation, usual class: activators. 210,000 compounds, 2.8% hits. HEK293 SMN2-luciferase splicing reporter, luminescence, 30-36 h; further: % of control where 0% means no effect; nearly all actives have a fitted effect of over 55% in size
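HEK293 cells carry an SMN2 […]–luciferase reporter in which exon 7 inclusion puts luciferase in frame. Cells were plated 10-12 h before compound addition, then incubated 30-36 h at 37C. ONE-Glo luminescence was read; sodium butyrate at 4.5 mM final served as control.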
ELG1 genotox: inducers of genotoxicity in HEK293T ELG1-luciferase cells. HEK293T ELG1-luciferase reporter, luminescence, 16 h. Potency, µM (highest dose often 46 µM), for inactives: top-dose activity change, positive = activation, actives largely listed as activators. 330,000 compounds, 1.3% hits; further: % of control where 0% means no effect; nearly all actives have a fitted effect of over 60% in size
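HEK293T cells expressing luciferase-tagged ELG1 were treated with compound or DMSO for 16 hr at 37°C. Luciferase activity was then read after 30 min with ONE-Glo at room temperature; rising signal flags genetic stress.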
FLuc modulator: inhibits or activates purified firefly luciferase, miR-21 counter-screen; purified FLuc, Km substrates, luminescence inhibition; Potency, µM (top dose mostly 57.5 µM), inactives show at the top dose activity change, negative = inhibition, hits mostly inhibitors; P08659; 360,000 compounds, 6.9% hits; AID 588342;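 further: plate controls were vehicle for no effect and reference inhibitor for full effect; nearly all actives have a fitted effect of over 55% in size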
Target sequence (P08659 whole entry, looked up): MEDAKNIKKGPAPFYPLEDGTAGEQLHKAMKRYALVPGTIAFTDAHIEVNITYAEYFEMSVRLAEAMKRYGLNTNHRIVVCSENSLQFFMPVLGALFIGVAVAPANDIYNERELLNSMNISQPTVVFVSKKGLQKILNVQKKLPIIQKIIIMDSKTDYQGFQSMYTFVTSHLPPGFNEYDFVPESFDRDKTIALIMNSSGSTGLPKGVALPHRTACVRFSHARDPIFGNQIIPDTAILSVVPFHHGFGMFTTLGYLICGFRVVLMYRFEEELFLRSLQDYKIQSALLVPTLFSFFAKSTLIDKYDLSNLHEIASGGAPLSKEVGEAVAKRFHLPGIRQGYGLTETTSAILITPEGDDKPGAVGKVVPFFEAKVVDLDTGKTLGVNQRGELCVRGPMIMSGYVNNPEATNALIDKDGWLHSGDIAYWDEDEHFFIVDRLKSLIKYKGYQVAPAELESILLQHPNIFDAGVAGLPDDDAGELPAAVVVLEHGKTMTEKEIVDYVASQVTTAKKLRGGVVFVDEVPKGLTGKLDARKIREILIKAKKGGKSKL
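Biochemical qHTS of compounds, final roughly 60 µM downward over six points, against 10 nM purified firefly luciferase using Km concentrations of substrates (10 uM D-luciferin, 10 uM ATP) in Tris acetate pH 7.5 buffer; luminescence output.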
Luc counter: blocks Kinase-Glo luciferase, a counter-screen artifact; AID 1379; Potency, µM (series often up to 38.3 µM), for the others: top-dose activity change, negative = inhibition, usual class: inhibitors; 200,000 compounds, 0.28% hits; Q27757; Kinase-Glo luciferase, ATP luminescence, 8 min; further: on the % scale 0 is the no-effect control and ±100 the full control effect; nearly all actives have a fitted effect of over 60% in size
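Compound is pinned into ATP-containing buffer (10 uM ATP, imidazole pH 7.2, 7 mM MgCl2). Kinase-Glo luciferase reagent is then added. Light output is recorded following an 8-min room-temperature incubation.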
NPC1 promoter act: activators of NPC1 promoter; Huh7 NPC1 promoter luciferase reporter, 24 h; Potency, µM (highest dose often 9.22 µM), without a hit: top-dose activation, most hits filed as activators; 320,000 compounds, 2.4% hits; further: % of control where 0% means no effect; nearly all actives have a fitted effect of over 60% in size
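Luminescence read-out of NPC1 promoter-driven luciferase in stably transfected Huh7 cells; compounds delivered in DMSO and left 24 h at 37C, 5% CO2, qHTS titration format.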
Active calls of the source: *; ? = inconclusive; nt = not tested or not shown; [ ] = remark or other dose. A selection: hits, their analogues and other compounds. The true share with any hit is near 7.5%. The call rests on the fitted dose curve; in most records, active means well fitted curve in the direction sought with a large enough effect; inconclusive means small, poorly fitted or top-dose-only effect, or another doubt; inactive means no such curve, though single readings can be large; an effect the other way counts as inactive or inconclusive. Potency means the concentration at half of the fitted maximal effect.

SMILES	Rab9 prom act	SMN2 splice up	ELG1 genotox	FLuc modulator	Luc counter	NPC1 promoter act
COCCN(C(=O)CSc1ccc2c(c1)OCCO2)c1c(N)n(CC(C)C)c(=O)[nH]c1=O	nt	nt	-0.4%	nt	nt	nt
O=C(CNC(=O)c1ccccc1)c1ccccc1	0.447µM*	nt	?	6.75µM*	nt	0.708µM*
O=C(CN1C(=O)C2C3C=CC(C3)C2C1=O)Nc1ccc2c(c1)OCCO2 (stereo not given)	3.55µM*	21.3%	?	16.9µM*	-0.1%	?
CCOc1ccc(NC(=O)Cc2ccccc2)c([N+](=O)[O-])c1	10.2%	0.7%	6.6%	-17.7%	-0.8%	1.6%
COc1cc2[nH]c(C(=O)NCC3CCCO3)cc2c(OC)c1OC (stereo not given)	-0.7%	nt	6.7%	5.4%	nt	-4.2%
CC(=O)c1cccc(NC(=O)COC(=O)[C@@H](NC(=O)OCc2ccccc2)C(C)C)c1	-2.5%	18.1%	2.9%	-7.9%	1.8%	1.7%
CC(=O)NN1C(=O)/C(=C/c2ccc(C(C)C)cc2)SC1=S	-1.7%	-8.1%	1.7%	21.3µM*	-0.2%	3.4%
O=C(/C=C/c1ccco1)Nc1ccccc1N1CCOCC1	1.7%	1.9%	-0.8%	-11.7%	-1.7%	-5.9%
CCOC(=O)Cc1ccc(NC(=O)c2ccc(C(C)(C)C)cc2)cc1	-21.1%	-106.7%	-16.1%	1.07µM*	-2.2%	-17.5%
Cc1ccc(NC(=O)CSc2nnc(-c3nnn(-c4ccc(F)cc4)c3C)o2)cc1Br	nt	1.3%	nt	?	nt	nt
Cc1ccc(NC(=O)c2cn(-c3ccccc3)nc2-c2ccccc2)cc1	nt	nt	nt	-6.8%	nt	nt
CC(C)(C)C(=O)Nc1ccc(C(=O)NCc2cccnc2)cc1	nt	3.4%	nt	?	-1.1%	nt
O=C(C1CCCO1)N1CCN(c2c3c(nc4cc(-c5ccc(F)cc5)nn24)CCC3)CC1 (stereo not given)	2.0%	-1.8%	-0.2%	4.78µM*	3.8%	0.6%
CSc1ccc(/C=N/N2CCN(c3ccccc3)CC2)cc1	?	?	6.5%	4.8%	-11.5%	?
Cc1cc(C)c2c(=O)c3c(oc2c1)C(=O)N(CCCOC(C)C)C3c1ccccc1F (stereo not given)	nt	0.4%	nt	-8.7%	nt	nt
CC1(C)OCC([C@H](O)C2=CCCCC2=O)CO1	nt	10.8%	nt	nt	-2.1%	nt
CC(C)CSc1nnc2c(n1)[nH]c1ccccc12	0.708µM*	2.24µM*	0.651µM*	0.675µM*	-9.8%	3.55µM*
CCn1c(CN2CCC(C)CC2)nc2cc(NC(=O)COc3ccc([N+](=O)[O-])cc3)ccc21	nt	nt	nt	-1.6%	nt	nt
Cc1cc(N(C)C)ccc1N=Nc1ccc2ncccc2c1	0.891µM*	nt	4.61µM*	0.426µM*	nt	3.16µM*
Cc1ncn(-c2ccccc2O)c1C	nt	-6.7%[9.22 µM]	nt	nt	-1.7%[7.66 µM]	nt
COC(=O)CSc1nc2cc3c(cc2cc1C#N)OCO3	0.794µM*	10µM*	?	-5.6%	2.0%	0.891µM*
Cc1cccc(/C=N/NC(=O)c2cc(Br)ccc2O)n1	18.8%	nt	?	23.9µM*	nt	10.2%
CC(C)Cc1cc(C(=O)NCc2cccnc2)no1	9.3%	10.7%	22.4%	-14.4%	-4.4%	9.8%
CCOCCCNC(=O)c1cc2c(s1)-c1ccccc1SC2	4.9%	nt	2.2%	16.9µM*	nt	1.2%
O=C(Nc1cccc(-c2nc3ccccc3o2)c1)C(F)(F)F	nt	2.3%	nt	?	nt	nt
SMILES	Rab9 prom act	SMN2 splice up	ELG1 genotox	FLuc modulator	Luc counter	NPC1 promoter act
Cc1ccccc1-c1cc(-c2ccccc2O)on1	?	7.08µM*	?	1.9µM*	-26.2%	?
O=C1c2nc3cc(-c4ccccc4)[nH]n3c(=O)c2CN1Cc1ccccc1	-3.3%	nt	0.2%	-9.1%	nt	-1.6%
Cc1cc(NC(=O)c2cnn3cccnc23)no1	?	?	4.11µM*	?	-8.3%	?
O=C(O)c1cccc(CSc2nnc(-c3ccc(Cl)cc3)o2)c1	-0.6%	nt	16.9%	19µM*	nt	-0.5%
O=C(NCC1CCCO1)c1ccc(COc2ccccc2Br)cc1 (stereo not given)	-6.5%	-10.3%	1.8%	23.9µM*	-0.6%	0.6%
Cc1onc(-c2c(Cl)cccc2Cl)c1NC(=O)N1CCSCC1	-3.9%	nt	0.3%	-1.6%	nt	2.5%
CCCN(CCC)CCNC(=O)C1CCN(c2nc3ccc(CC)cc3s2)CC1	nt	23.7%	nt	21.3µM*	nt	nt
O=S1(=O)CCN2C(=N1)Sc1c2ccc2c1CCCC2	16.9%	8.4%	?	15.1µM*	-3.9%	16.1%
Nc1ccc(-c2nc3ccc(N)cc3o2)cc1	?	?	20.6µM*	1.51µM*	?	?
COc1cccc(-c2cncnc2-n2ccnc2)c1	nt	17.8%	nt	nt	-5.6%	nt
CCC(C(=O)O)n1ccc2cc(S(=O)(=O)N3CCCCC3)ccc21 (stereo not given)	nt	-0.6%	nt	-19.5%	nt	nt
COc1ccccc1CNC(=O)c1ccc(Br)o1	-11.3%	-24.7%	3.4%	-5.1%	3.1%[39.9 µM]	-2.5%
CCOC(=O)c1cnc2c(ccc3ccccc32)c1NCCCN(C)C	4.5%	nt	?	7.57µM*	nt	-3.8%
O=C(OCC#Cc1c(COC(=O)c2ccccc2)nnn1Cc1ccccc1)c1ccccc1	-4.0%	nt	-2.3%	-0.8%	nt	0.4%
CSc1nc(-c2ccccc2)nn1C(=O)c1ccc(Cl)cc1	12.2%	?	4.3%	-16.6%	-6.9%	8.4%
CC(NC(=O)COC(=O)CNC(=O)c1ccc(-c2ccccc2)cc1)c1ccccc1 (stereo not given)	8.9%	nt	-2.0%	16.9µM*	nt	6.5%
CCCCNC(=O)c1nnn(-c2ccccc2)c1N	?	12.6µM*	?	?	-0.4%	?
O=C(Nc1cccc(C(F)(F)F)c1)c1noc2c1CCc1ccccc1-2	nt	-6.6%	nt	?	nt	nt
O=c1c2[nH]c3ccccc3c2ncn1C1CCCCC1	?	1.6%	?	?	-2.7%	4.47µM*
COc1ccc(C(=O)Nc2cc(-c3ccccc3)nn2-c2ccccc2F)cc1	0.3%	nt	2.8%	?	nt	-0.7%
Cc1ccc(-c2cc3nn(-c4ccccc4)c(N)c3c(=O)o2)cc1	?	-28.2%	-2.0%	6.01µM*	-2.2%	25.4%
COc1cc(CN2CCN(C(=O)c3ccc(-c4ccccc4)cc3)CC2)cc(OC)c1OC	12.4%	nt	?	21.3µM*	-1.5%	5.9%

Screening data from PubChem.
